Potency data for 40 compounds are collected here from PubChem BioAssay (Tox21).

The source made the active and inactive calls. Entries that show only a call come without a potency. Calls come from the whole dose curve. Peptide text beside a SMILES is read from it.
Potency is the fitted concentration of half-maximal effect.

This assay deals with Gonadotropin-releasing hormone receptor (Homo sapiens) (UniProt P30968). Briefly: Human gonadotropin-releasing hormone receptor (GnRHR) small molecule agonists, calcium flux assay in GnRHR-HEK293 cells (AID 1920063). Note: nearly all actives have a fitted effect of over 35% in size. The settings on record: calcium flux fluorescence, agonist mode; series mostly up to 57.6 µM. An excerpt: National Center for Advancing Translational Sciences [NCATS]
Gonadotropin-releasing hormone receptor (Homo sapiens), sequence (P30968 whole entry, looked up): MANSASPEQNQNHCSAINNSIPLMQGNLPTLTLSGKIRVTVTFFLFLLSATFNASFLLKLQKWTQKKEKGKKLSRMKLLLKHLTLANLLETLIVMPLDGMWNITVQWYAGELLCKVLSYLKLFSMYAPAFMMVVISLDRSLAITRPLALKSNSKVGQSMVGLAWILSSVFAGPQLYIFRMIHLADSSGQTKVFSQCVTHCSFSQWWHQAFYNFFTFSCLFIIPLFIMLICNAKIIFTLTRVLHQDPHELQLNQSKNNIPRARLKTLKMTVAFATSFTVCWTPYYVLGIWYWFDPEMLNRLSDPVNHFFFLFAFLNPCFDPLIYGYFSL
Division of Preclinical Innovation [DPI]
U.S. Environmental Protection Agency [EPA]
National Institutes of Environmental Health Sciences [NIEHS]
National Toxicology Program [NTP]
U.S. Food and Drug Administration [FDA]
Gonadotropin-releasing hormone receptor (GnRHR) is a G-protein-coupled receptor (GPCR) and acts (through phospholipase C) to increase intracellular inositol trisphosphate and then release intracellular calcium stores. Cell-based GnRHR-Hek293 calcium influx assay is using HEK293 cells that have been genetically engineered to express the human GnRHR, which activity can be measured by calcium signaling. A compound/drug can activate (agonist) GnRHR that can be monitored by levels of intracellular calcium.
GnRHR-HEK293 cells developed by Codex Corp contain human GnRHR reporter gene, which was stably integrated into HEK 293 cells. The compound activation can be detected by fluorescence intensity via calcium flux assay. This cell line has been used to screen the Tox21 10K compound library to identify GnRHR agonists.
GnRHR-Hek293 cells were dispensed at 1500cells/4uL/well in 1536-well black wall/clear bottom plates using a multidrop dispenser. After the assay plates were incubated at a 37 C/5% CO2 incubator for 18 hours, 4 uL of Calcium Dye Solution was added to each well. The plates were incubated at 37 C for 1 hour. For agonist mode, 23 nL of compounds dissolved in DMSO, positive controls or DMSO only was transferred to the assay plate by a pin tool station. The fluorescence intensity in the plates was measured using FDSS 7000EX kinetic plate reader with a filter set of Ex/Em=480/540 for 3 min at 1 sec intervals. Each test compound was measured at 15 concentrations and in triplicates.
Turning to `CO[C@@H]1[C@@H](OC(N)=O)[C@@H](O)[C@H](Oc2ccc3c(O)c(NC(=O)c4ccc(O)c(CC=C(C)C)c4)c(=O)oc3c2C)OC1(C)C`, the Potency result was “inactive”. As to `O=C1CCCCCCCCCCCCCC1`, the Potency entry was “inactive”. The entry for `CCC(=O)Nc1ccc(O)cc1` is “inactive”; for `CC(C)CCCCCCOC(=O)c1ccc(C(=O)OCCCCCCC(C)C)c(C(=O)OCCCCCCC(C)C)c1` it is “inactive”; for `Nc1ccc(S(=O)(=O)Nc2ccccn2)cc1` it is “inactive”.

As to `Oc1ccc(C(O)CNCCCCCCNCC(O)c2ccc(O)c(O)c2)cc1O` (stereo not given), the Potency was 75.6 nM (active). The entry for `CCCCCCCCCCC(=O)O` is “inactive”; for `CCCCC(CC)C(=O)OC(C)C` (stereo not given) it is “inactive”.

For the compound `OCCNCc1ccccc1`, the Potency result is “inactive”. Next, `COc1ccc(OC)c(N=Nc2c(O)ccc3ccccc23)c1`: “inactive”. Next, `O=C(O)c1cc(C(=O)O)c(C(=O)O)cc1C(=O)O`: “inactive”.

Consider `CCOC(=O)/C=C/C(=O)O`, for which the Potency entry is “inactive”. Turning to `CC[C@H]1OC(=O)[C@H](C)[C@@H](O[C@H]2C[C@@](C)(OC)[C@@H](O)[C@H](C)O2)[C@H](C)[C@@H](O[C@@H]2O[C@H](C)C[C@H](N(C)C)[C@H]2O)[C@](C)(O)C[C@@H](C)C(=O)[C@H](C)[C@@H](O)[C@]1(C)O`, the Potency result is “inactive”. Next, `CCC(C(=O)OCCN1CCOC(c2ccccc2)C1C)c1ccccc1` (stereo not given): “inactive”; `Nc1ncnc2c1ncn2[C@H]1CC[C@@H](CO)O1`: “inactive”; `O=C(O)CCCC[P+](c1ccccc1)(c1ccccc1)c1ccccc1`: “inactive”. As for `Cc1cccc(C)c1OCC(=O)N[C@@H](Cc1ccccc1)[C@@H](O)C[C@H](Cc1ccccc1)NC(=O)[C@H](C(C)C)N1CCCNC1=O`, the Potency result was “inactive”. The entry for `COC(=O)CCc1ccc(OCC(O)CNC(C)C)cc1` (stereo not given) is “inactive”.

Turning to `CCOC(=O)C(C)O` (stereo not given), the Potency entry is “inactive”. Next, `Nc1[nH]c(=O)ncc1F`: “inactive”; `C=Cc1ccccc1`: “inactive”. The entry for `COc1cc(C)ccc1O` is “inactive”. The entry for `Nc1c(CC(=O)O)cccc1C(=O)c1ccc(Br)cc1` is “inactive”; for `CCOC(=O)c1ccccc1` it is “inactive”; for `C=CCNc1nc(NCC=C)nc(N2CCN(C(c3ccc(F)cc3)c3ccc(F)cc3)CC2)n1` it is “inactive”. As for `CCOC(=O)[C@H](CCc1ccccc1)N[C@@H](C)C(=O)N(CC(=O)O)C1Cc2ccccc2C1`, the Potency result is “inactive”. In the case of `CCN(CC)CCOCCOC(=O)C1(c2ccccc2)CCCC1`, the Potency result is “inactive”. With `Cc1cc(N)c2cc(NC(=O)Nc3ccc4nc(C)cc(N)c4c3)ccc2n1`, the Potency entry was “inactive”.

Turning to `CN1CCN(C2=Nc3ccccc3Sc3ccc(Cl)cc32)CC1`, the Potency entry was “inactive”. With `CCC1(C)C(=O)N(Cl)C(=O)N1Cl` (stereo not given), the Potency result was “inactive”. Regarding `COC(=O)CCCC(=O)O`, the Potency entry is “inactive”. In the case of `Cn1c(=O)[nH]c2ncn(C)c2c1=O`, the Potency result is “inactive”. On to `CCCCCCCCCCCC[N+](C)(C)CCCCCCCCCCCC`, for which the Potency result was “inactive”. On to `O=C(O)Cc1ccccc1Oc1ccc(Cl)cc1Cl`, for which the Potency entry was “inactive”.

`CN(C)CCN(Cc1ccsc1)c1ccccn1`: the Potency entry was “inactive”. `COC(=O)c1ccc(NC(C)=O)cc1OC`: the Potency result was “inactive”. The entry for `CCOc1ccccc1N` is “inactive”. For the compound `O=C1c2ccccc2S(=O)(=O)N1CCCCN1CCN(c2ncccn2)CC1`, the Potency entry was “inactive”. The entry for `CC(=O)N[C@@H](CO)C(=O)N[C@@H](CC(=O)O)C(=O)N[C@@H](CCCCN)C(=O)N1CCC[C@H]1C(=O)O` (Ac-SDKP-OH) is “inactive”; for `CC(C)=CCC/C(C)=C/CC/C(C)=C/CO` it is “inactive”.
